Measurements: PubChem BioAssay (EPA / NIEHS)
Results filed as inconclusive are left out. Active and inactive are the calls of the source. The calls were made as follows, unless noted: active = hit-call score of the fitted dose curve at least 0.9, where 1 is the maximum; inactive = score below 0.9.

Legend:
[1] = read-out: E-selectin (Homo sapiens) (UniProt P16581); assay: BSK_SAg_Eselectin: BioMAP Diversity Plus: SAg Assay for Eselectin Biomarker Activity (AID 2283091); settings: primary human HUVEC with PBMC; actives raise or lower the signal
Summary of the method: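 Primary human endothelial cells and peripheral blood mononuclear cells were co-cultured and exposed to chemical for 24 hours. E-selectin levels were then quantified by ELISA, with bidirectional curve fitting normalised to DMSO controls.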

[2] = read-out: Monokine induced gamma interferon (MIG), CXCL9 (gene 4283); assay: BSK_SAg_MIG: BioMAP Diversity Plus: SAg Assay for Monokine induced gamma interferon (MIG) Biomarker Activity (AID 2283092); settings: primary human HUVEC with PBMC; actives raise or lower the signal
Summary of the method: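 Values reflect bidirectional fitting of ELISA-measured MIG against DMSO vehicle, taken 24 h after dosing of a co-culture of human umbilical vein endothelial cells and peripheral blood mononuclear cells.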

[3] = BSK_SAg_PBMCCytotoxicity: PBMC Cytotoxicity Assessment in the BioMAP Diversity Plus: SAg Assay (AID 2283093); settings: primary human HUVEC with PBMC;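 also: PBMC viability measured as Alamar Blue reduction fluorescence at 546/580 nm; fitted both ways against DMSO so a hit may be loss or gain of signal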;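 as to AC50: PBMC superantigen activated with SEB plus TSST-1 one hour after compound addition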
Summary of the method: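 Human umbilical vein endothelial cells co-cultured with PBMC; PBMC (75,000/well) pre-treated with compound 1 h, then activated with SEB and TSST-1 (20 ng/mL final each) for 90 h. Alamar Blue added 6 h, fluorescence 546/580 nm; bidirectional fit versus DMSO.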

[4] = read-out: Interleukin-8 (IL8), CXCL8 (gene 3576); assay: BSK_SAg_IL8: BioMAP Diversity Plus: SAg Assay for Interleukin-8 (IL8) Biomarker Activity (AID 2283094); settings: primary human HUVEC with PBMC; actives raise or lower the signal
Summary of the method: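 ELISA read-out of IL-8 in a primary human vascular co-culture (umbilical vein endothelium plus PBMC), taken 24 h after compound addition. Values derive from bidirectional fits against DMSO negative controls.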

[5] = BSK_SAg_Proliferation: Cell Proliferation Assessment in the BioMAP Diversity Plus: SAg Assay (AID 2283095); settings: primary human HUVEC with PBMC;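 also: relative cell number as total protein by SRB absorbance in sub-confluent culture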
Summary of the method: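 Cells (endothelium plus PBMC, human primary) were dosed with chemical, cultured 96 h, fixed in 10% TCA and stained with 0.1% SRB. Absorbance at 560 nm gave relative protein, fitted bidirectionally relative to DMSO.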

[6] = BSK_SAg_SRB: Viability Assessment in the BioMAP Diversity Plus: SAg Assay (AID 2283096); settings: primary human HUVEC with PBMC;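 also: cells read one day after compound addition; hits may be either gain or loss of signal compared with DMSO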
Summary of the method: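 Endothelial/PBMC primary human co-culture; compound 24 h; fix 10% TCA, stain 0.1% SRB, A560; protein content as cytotoxicity proxy; bidirectional curve fit, DMSO = baseline.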

[7] = target: human CYP1A1, CYP1A1 (gene 1543) (UniProt P04798); assay: NVS_ADME_hCYP1A1: NovaScreen (NVS) CYP450-related Enzyme Activity (ADME) Assay for human CYP1A1 (AID 2283100; active = hit-call score of the fitted dose curve at least 0.9, where 1 is the maximum)
Sequence of human CYP1A1, CYP1A1 (gene 1543) (P04798 whole entry, looked up): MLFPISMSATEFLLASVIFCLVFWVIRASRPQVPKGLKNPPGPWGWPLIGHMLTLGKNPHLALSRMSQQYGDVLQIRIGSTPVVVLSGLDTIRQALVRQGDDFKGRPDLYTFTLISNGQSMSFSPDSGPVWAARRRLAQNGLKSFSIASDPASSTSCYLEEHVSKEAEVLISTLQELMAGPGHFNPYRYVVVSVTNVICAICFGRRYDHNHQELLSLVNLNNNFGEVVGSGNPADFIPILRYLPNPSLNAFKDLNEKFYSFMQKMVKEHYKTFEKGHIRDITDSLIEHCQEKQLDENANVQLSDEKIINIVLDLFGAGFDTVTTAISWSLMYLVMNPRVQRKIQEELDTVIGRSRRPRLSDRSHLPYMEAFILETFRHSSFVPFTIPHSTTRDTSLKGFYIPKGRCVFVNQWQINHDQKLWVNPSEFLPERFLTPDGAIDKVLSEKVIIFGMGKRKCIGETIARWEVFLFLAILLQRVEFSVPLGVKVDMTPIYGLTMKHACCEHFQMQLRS
Summary of the method: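 Compounds first went through duplicate single-concentration testing at 10 uM against purified CYP1A1. Those passing a threshold such as 30% inhibition entered singleton dose-response, highest concentration 20 uM. Signal was fluorescence measured after 1 hour.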

[8] = target: human CYP1A2, CYP1A2 (gene 1544) (UniProt P05177); assay: NVS_ADME_hCYP1A2: NovaScreen (NVS) CYP450-related Enzyme Activity (ADME) Assay for human CYP1A2 (AID 2283102; active = hit-call score of the fitted dose curve at least 0.9, where 1 is the maximum;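 also: fluorescence from turnover of a fluorogenic substrate by recombinant insect-cell CYP1A2; potency for inhibition since loss of fluorescence marks reduced CYP1A2 activity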)
Sequence of human CYP1A2, CYP1A2 (gene 1544) (P05177 whole entry, looked up): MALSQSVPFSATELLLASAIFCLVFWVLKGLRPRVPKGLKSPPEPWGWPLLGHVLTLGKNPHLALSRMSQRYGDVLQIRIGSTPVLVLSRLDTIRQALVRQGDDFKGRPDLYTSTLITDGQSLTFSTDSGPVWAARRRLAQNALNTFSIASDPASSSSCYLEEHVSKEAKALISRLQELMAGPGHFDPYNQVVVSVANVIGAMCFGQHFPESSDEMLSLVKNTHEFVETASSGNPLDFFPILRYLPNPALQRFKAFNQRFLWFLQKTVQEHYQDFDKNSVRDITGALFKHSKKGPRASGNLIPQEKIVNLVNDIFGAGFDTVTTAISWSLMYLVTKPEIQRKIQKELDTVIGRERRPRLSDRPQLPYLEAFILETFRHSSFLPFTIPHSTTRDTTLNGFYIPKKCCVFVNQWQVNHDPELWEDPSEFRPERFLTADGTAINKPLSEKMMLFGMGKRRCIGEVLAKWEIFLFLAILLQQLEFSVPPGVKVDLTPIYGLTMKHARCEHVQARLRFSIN
Summary of the method: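 Compounds were tested at 10 uM in duplicate against recombinant CYP1A2 produced in insect cells. Enzyme activity was measured by fluorescence 0.5 h after dosing, with loss of signal versus acetonitrile control. Active compounds were re-tested in concentration series.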

[9] = target: human CYP2B6, CYP2B6 (gene 1555) (UniProt P20813); assay: NVS_ADME_hCYP2B6: NovaScreen (NVS) CYP450-related Enzyme Activity (ADME) Assay for human CYP2B6 (AID 2283101; active = hit-call score of the fitted dose curve at least 0.9, where 1 is the maximum)
Sequence of human CYP2B6, CYP2B6 (gene 1555) (P20813 whole entry, looked up): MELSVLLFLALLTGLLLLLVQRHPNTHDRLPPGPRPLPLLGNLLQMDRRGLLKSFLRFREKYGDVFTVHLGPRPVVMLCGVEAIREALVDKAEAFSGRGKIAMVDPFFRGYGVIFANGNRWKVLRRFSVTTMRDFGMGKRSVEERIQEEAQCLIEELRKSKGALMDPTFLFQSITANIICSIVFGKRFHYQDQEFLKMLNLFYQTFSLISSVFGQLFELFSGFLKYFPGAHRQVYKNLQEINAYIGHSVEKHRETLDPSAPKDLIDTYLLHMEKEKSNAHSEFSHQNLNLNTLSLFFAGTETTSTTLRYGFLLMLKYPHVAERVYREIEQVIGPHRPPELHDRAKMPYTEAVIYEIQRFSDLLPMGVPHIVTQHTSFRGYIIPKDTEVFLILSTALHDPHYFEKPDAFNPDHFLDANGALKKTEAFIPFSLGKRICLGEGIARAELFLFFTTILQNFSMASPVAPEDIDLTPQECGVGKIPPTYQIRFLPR
Summary of the method: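 Compounds were first screened in duplicate at 10 uM against recombinant enzyme, with the fluorescent product measured after 1 hour. Active compounds were retested over a concentration series. Loss of fluorescence versus acetonitrile control was scored as reduced enzyme activity.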

[10] = target: human CYP2A6, CYP2A6 (gene 1548) (UniProt P11509); assay: NVS_ADME_hCYP2A6: NovaScreen (NVS) CYP450-related Enzyme Activity (ADME) Assay for human CYP2A6 (AID 2283099; active = hit-call score of the fitted dose curve at least 0.9, where 1 is the maximum)
Sequence of human CYP2A6, CYP2A6 (gene 1548) (P11509 whole entry, looked up): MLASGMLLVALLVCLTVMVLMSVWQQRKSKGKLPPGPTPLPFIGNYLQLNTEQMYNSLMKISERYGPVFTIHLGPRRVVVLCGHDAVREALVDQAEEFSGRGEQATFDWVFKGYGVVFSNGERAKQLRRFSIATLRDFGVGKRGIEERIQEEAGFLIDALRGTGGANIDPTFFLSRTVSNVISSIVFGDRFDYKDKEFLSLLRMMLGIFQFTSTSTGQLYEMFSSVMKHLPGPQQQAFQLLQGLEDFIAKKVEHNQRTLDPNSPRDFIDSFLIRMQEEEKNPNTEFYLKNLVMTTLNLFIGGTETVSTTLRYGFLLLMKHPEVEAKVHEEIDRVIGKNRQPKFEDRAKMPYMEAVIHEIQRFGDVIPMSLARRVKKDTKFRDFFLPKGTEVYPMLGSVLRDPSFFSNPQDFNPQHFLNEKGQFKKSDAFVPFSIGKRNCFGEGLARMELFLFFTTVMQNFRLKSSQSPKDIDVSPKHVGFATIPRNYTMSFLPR
Summary of the method: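 Recombinant human CYP2A6 from insect cells was incubated with chemical for 0.5 h and activity read by fluorescence. Single-concentration duplicates at 10 uM preceded concentration-response testing to 20 uM, with activity referenced to acetonitrile.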

Measured: AC50

Sequence of E-selectin (Homo sapiens) (P16581 whole entry, looked up): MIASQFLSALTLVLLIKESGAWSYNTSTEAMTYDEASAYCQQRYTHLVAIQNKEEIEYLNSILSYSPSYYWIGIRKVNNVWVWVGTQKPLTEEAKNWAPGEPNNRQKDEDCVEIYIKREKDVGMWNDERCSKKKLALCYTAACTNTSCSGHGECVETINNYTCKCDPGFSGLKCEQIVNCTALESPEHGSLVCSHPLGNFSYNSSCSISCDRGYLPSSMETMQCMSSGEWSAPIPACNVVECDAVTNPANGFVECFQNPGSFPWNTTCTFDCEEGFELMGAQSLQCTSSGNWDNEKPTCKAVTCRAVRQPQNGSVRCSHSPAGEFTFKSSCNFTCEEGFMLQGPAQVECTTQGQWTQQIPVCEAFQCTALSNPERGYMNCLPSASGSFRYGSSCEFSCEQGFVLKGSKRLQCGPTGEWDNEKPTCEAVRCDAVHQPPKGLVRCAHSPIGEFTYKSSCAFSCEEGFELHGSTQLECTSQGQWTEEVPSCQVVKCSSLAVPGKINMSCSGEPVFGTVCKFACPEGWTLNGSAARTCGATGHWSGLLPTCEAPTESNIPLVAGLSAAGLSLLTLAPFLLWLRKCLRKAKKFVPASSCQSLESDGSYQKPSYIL

CCC(C)n1c(=O)[nH]c(C)c(Br)c1=O (stereo not drawn)
inactive: [1] | [2] | [3] | [4] | [5] | [6]

O=C(O)c1c(Cl)ccc2cc(Cl)cnc12
inactive: [1] | [2] | [3] | [4] | [5] | [6]

CC(C)C1(C)N=C(c2ncccc2C(=O)O)NC1=O (stereo not drawn)
inactive: [1] | [2] | [3] | [4] | [5] | [6]

CC1(C)C(C(=O)OC(C#N)c2cccc(Oc3ccccc3)c2)C1(C)C (stereo not drawn)
inactive: [2] | [3]
active: [1] 13.1 µM | [4] 26.8 µM | [6] 7.56 µM

CC(C)NC(=O)N1CC(=O)N(c2cc(Cl)cc(Cl)c2)C1=O
active: [7] 5.48 µM | [8] 5.75 µM
inactive: [1] | [2] | [3] | [4] | [6]

N#Cc1c(Cl)cccc1Cl
inactive: [1] | [2] | [3] | [4] | [6]

N#Cc1c[nH]cc1-c1cccc2c1OC(F)(F)O2
active: [4] 27.4 µM | [6] 13.1 µM | [8] 0.353 µM
inactive: [1] | [2] | [3]

COc1cc(Cl)c(OC)cc1Cl
inactive: [1] | [2] | [3] | [4] | [6]

CCOP(=S)(OCC)Oc1nc(Cl)n(C(C)C)n1
inactive: [1] | [2] | [3] | [4] | [6]
active: [9] 1 µM

Nc1c(Cl)c(Cl)nc(C(=O)O)c1Cl
inactive: [1] | [2] | [3] | [4] | [6]

CC(C)N1C(=O)N(c2ccccc2)CSC1=NC(C)(C)C
active: [1] 27.3 µM | [2] 38.8 µM | [3] 32.2 µM | [4] 26.3 µM | [6] 27.8 µM

CSC(=O)c1c(C(F)F)nc(C(F)(F)F)c(C(=O)SC)c1CC(C)C
active: [1] 13.1 µM | [3] 27.6 µM | [4] 12.7 µM | [6] 14.6 µM | [8] 3.3 µM
inactive: [2]

CCCC(=NOCC)C1=C(O)CC(CC(C)SCC)CC1=O (stereo not drawn)
inactive: [1] | [2] | [3] | [4] | [6]

CC(C)N1C(=O)c2ccccc2NS1(=O)=O
inactive: [1] | [2] | [3] | [4] | [6]

CS(=O)(=O)c1ccc(C(=O)C2C(=O)CCCC2=O)c([N+](=O)[O-])c1
inactive: [1] | [2] | [3] | [4] | [6]

C=C(C)CN(CC)c1c([N+](=O)[O-])cc(C(F)(F)F)cc1[N+](=O)[O-]
inactive: [2] | [4]
active: [1] 33.7 µM | [3] 30.8 µM | [6] 15.2 µM

CC(C)Oc1cccc(NC(=O)c2ccccc2C(F)(F)F)c1
inactive: [1] | [2] | [3] | [4]
active: [6] 15.1 µM | [8] 6.37 µM

O=c1n(Cl)c(=O)n(Cl)c(=O)n1Cl
inactive: [1] | [2] | [3] | [4] | [6]

Clc1nc(Cl)nc(Nc2ccccc2Cl)n1
inactive: [1] | [2] | [3] | [4] | [6]

COC(=O)N(C(=O)N1CO[C@@]2(C(=O)OC)Cc3cc(Cl)ccc3C2=N1)c1ccc(OC(F)(F)F)cc1
inactive: [1] | [2] | [3]
active: [4] 5.25 µM | [6] 5.59 µM

CCN(CC)c1nc(C)cc(OP(=S)(OC)OC)n1
active: [1] 10.5 µM | [4] 14.1 µM | [9] 4.4 µM | [8] 1.41 µM
inactive: [2] | [3] | [6]

CCCCOCN(C(=O)CCl)c1c(CC)cccc1CC
active: [1] 18.9 µM | [2] 33.9 µM | [3] 33.2 µM | [4] 31 µM | [6] 28.6 µM | [9] 8.94 µM

CCOC(=O)C(C)OC(=O)c1cc(Oc2ccc(C(F)(F)F)cc2Cl)ccc1[N+](=O)[O-] (stereo not drawn)
active: [1] 10 µM | [6] 14 µM
inactive: [2] | [3] | [4]

CC1(C)CON(Cc2ccccc2Cl)C1=O
inactive: [1] | [2] | [3] | [4] | [6]

CC(C)(C)C(=O)C(Oc1ccc(Cl)cc1)n1cncn1 (stereo not drawn)
active: [7] 1.62 µM
inactive: [1] | [2] | [3] | [4] | [6]

Nc1c(Cl)c(F)nc(OCC(=O)O)c1Cl
inactive: [1] | [2] | [3] | [4] | [6]

CCOc1nc(C(Cl)(Cl)Cl)ns1
inactive: [2] | [3] | [4] | [6]
active: [1] 13.3 µM

CN=C=S
inactive: [2] | [3] | [6]
active: [1] 12 µM | [4] 11.7 µM

CCN(CC)C(=O)C(C)Oc1cccc2ccccc12 (stereo not drawn)
active: [1] 1.06 µM | [9] 5.79 µM
inactive: [2] | [3] | [4] | [6]

CC(C)Nc1nc(Cl)nc(NC(C)C)n1
active: [1] 4.2 µM
inactive: [2] | [3] | [4] | [6]

COCC(C)N(C(=O)CCl)c1c(C)csc1C (stereo not drawn)
active: [1] 10.7 µM
inactive: [2] | [3] | [4] | [6]

CC1(C)C(C=C(Cl)Cl)C1C(=O)OC(C#N)c1cccc(Oc2ccccc2)c1 (stereo not drawn)
active: [6] 6.38 µM
inactive: [1] | [2] | [3] | [4]

CCCCC(O)(Cn1cncn1)c1ccc(Cl)cc1Cl (stereo not drawn)
active: [1] 22.5 µM | [9] 1.07 µM
inactive: [2] | [3] | [4] | [6]

Cc1cnc(C2=NC(C)(C(C)C)C(=O)N2)c(C(=O)O)c1 (stereo not drawn)
inactive: [1] | [2] | [3] | [4] | [6]

N#CN=C1SCCN1Cc1ccc(Cl)nc1
inactive: [1] | [2] | [3] | [4] | [6]

COc1cc(OC)nc(NC(=O)NS(=O)(=O)c2ncccc2OCC(F)(F)F)n1
inactive: [1] | [2] | [3] | [4] | [6]

COP(=S)(OC)Oc1ccc([N+](=O)[O-])c(C)c1
active: [1] 29.6 µM | [4] 29.6 µM | [10] 1.98 µM | [9] 1.3 µM | [8] 0.516 µM
inactive: [2] | [3] | [6]

O=C(Nc1ccccc1-c1ccc(Cl)cc1)c1cccnc1Cl
inactive: [1] | [2] | [3] | [4] | [6]

O=P(O)(O)CCCl
inactive: [1] | [2] | [3] | [4] | [6]
